Source: article PMC5540273 (PLoS ONE, 2017)

These compounds were tested on T1, CDK11. Details: concentration: 1 μM,replicates: in singlicate; n = 1.
T1 construct: gene CDK19
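Note: KINOMEscan kinase panel screen.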

Structure (SMILES) | %Inh [%]
Cc1n[nH]c2ccc(-c3cc(OC[C@@H](N)Cc4ccccc4)cnc3-c3ccoc3)cc12.O=C(O)C(F)(F)F.O=C(O)C(F)(F)F [GSK507358] | 6
CC(C)Nc1cc(-c2ccc3c(N)n[nH]c3c2)nc(N)n1 [GSK2221681] | 0
CNC(=O)c1ccccc1Sc1ccc2c(/C=C/c3ccccn3)n[nH]c2c1 | 0
Cl.Cl.NC[C@H](Cc1ccc(C(F)(F)F)cc1)NC(=O)c1cc(Br)c(-c2ccnc3[nH]ccc23)s1 [GSK1487252] | 14
Cl.Cl.Nc1nc(-c2ccc3c(N)n[nH]c3c2)cc(N2CCCC(NC(=O)c3ccccc3)C2)n1 (stereo not drawn) [GSK2286775] | 11
O=C(NCCCN1CCOC1=O)c1cnc(NCc2cc(Cl)ccc2Cl)nc1NC1CCCC1 | 29
CN(C)CC(O)COc1ccc(Nc2nccc(-c3cnn4nc(N5CCOCC5)ccc34)n2)cc1 (stereo not drawn) [GW767488] | 27
Cc1ccc(-n2nc(C(C)(C)C)cc2NC(=O)Nc2ccc(OCCN3CCOCC3)c3ccccc23)cc1 [GW839464] | 100
Cc1cc(C(=O)Nc2ccc(Oc3ccc4nc(NC(=O)C5CC5)cn4n3)cc2)nn1-c1ccccc1 | 3
C=CC(=O)Nc1cc2c(Nc3ccc(F)c(Cl)c3)ncnc2cc1OCCCN1CCOCC1 [GW781483] | 15
Cc1cc2cn[nH]c2cc1-c1cccc2c(N)c(C(N)=O)nnc12 | 1
C[C@@H]1CCN(C(=O)CC#N)C[C@@H]1N(C)c1ncnc2[nH]ccc12 | 18
CC(C)N1C(=O)Cc2cc(Nc3ncc(C(F)(F)F)c(NCc4cccc(S(C)(=O)=O)c4)n3)ccc21 | 0
C[C@H]1Oc2cc(cnc2N)-c2c(nn(C)c2C#N)CN(C)C(=O)c2ccc(F)cc21 | 12
Cc1occc1-c1nc(N)c(OC[C@@H](N)Cc2c[nH]c3ccccc23)cc1-c1cc2c(C)n[nH]c2cn1 [GSK1660450] | 0
Cc1ccc2c(-c3ccncc3)c(-c3ccc(F)cc3)nn2c1.Cl [GW461484] | 0
CCN(CC)CCCCNc1ncc2cc(-c3c(Cl)cccc3Cl)c(NC(=O)NC(C)(C)C)nc2n1 | 14
CCN(CC)CCOc1ccc(Nc2ncc3cc(-c4c(Cl)cccc4Cl)c(=O)n(C)c3n2)cc1 [SB-601273] | 90.1
NC(=O)c1cc(-c2ccccc2)cc2c(C3CCNCC3)c[nH]c12 [GSK301362] | 6
CCn1c(-c2nonc2N)nc2c(C#CC(C)(C)O)nc(OCCN)cc21.Cl.Cl [GSK902056] | 1
O=C(NCCNc1ccnc(NCc2ccc(F)cc2)n1)c1cc2ccccc2s1 [GSK1379944] | 0
Cl.Oc1cc(-c2nc(-c3ccccc3)[nH]c2-c2ccncc2)ccc1Cl [SB-386023] | 5
COc1ccc(C[C@@H](CN)NC(=O)c2cc(Br)c(-c3ccnc4[nH]ccc34)s2)cc1.Cl.Cl [GSK1389063] | 39
Cl.Cl.NC[C@H](CC1CCCCC1)NC(=O)c1cc(Br)c(-c2ccnc3[nH]ccc23)s1 [GSK1581427] | 12
CN(C)CCOc1ccc(-c2cc(-c3c[nH]nc3-c3ccccn3)ccn2)cc1 [GW835314] | 13
C[C@@H](Oc1cc(-c2cnn(C3CCNCC3)c2)cnc1N)c1c(Cl)ccc(F)c1Cl | 29
Nc1nc(Nc2ccccc2)cc(-c2ccc3c(N)n[nH]c3c2)n1 [GSK2225749] | 0
